According to the supplement of paper PMC11732987, “Enantioselective OTUD7B fragment discovery through chemoproteomics screening and high-throughput optimisation” (Communications Chemistry, 2025):

Assays:
Assay in all cases: log2 ratio of Biotin-Ahx-Ub-VS probe labelling (fragment/DMSO); higher = less target engagement (more negative = stronger competition), active = hit call of the paper (q ≤ 0.05, log2 ratio ≤ -1)
Settings in all cases: compound concentration: 200 uM; treatment time: 3 h
ALG13 = biological target: T1, ALG13 (UniProt Q9NP73)
T1 sequence (whole entry): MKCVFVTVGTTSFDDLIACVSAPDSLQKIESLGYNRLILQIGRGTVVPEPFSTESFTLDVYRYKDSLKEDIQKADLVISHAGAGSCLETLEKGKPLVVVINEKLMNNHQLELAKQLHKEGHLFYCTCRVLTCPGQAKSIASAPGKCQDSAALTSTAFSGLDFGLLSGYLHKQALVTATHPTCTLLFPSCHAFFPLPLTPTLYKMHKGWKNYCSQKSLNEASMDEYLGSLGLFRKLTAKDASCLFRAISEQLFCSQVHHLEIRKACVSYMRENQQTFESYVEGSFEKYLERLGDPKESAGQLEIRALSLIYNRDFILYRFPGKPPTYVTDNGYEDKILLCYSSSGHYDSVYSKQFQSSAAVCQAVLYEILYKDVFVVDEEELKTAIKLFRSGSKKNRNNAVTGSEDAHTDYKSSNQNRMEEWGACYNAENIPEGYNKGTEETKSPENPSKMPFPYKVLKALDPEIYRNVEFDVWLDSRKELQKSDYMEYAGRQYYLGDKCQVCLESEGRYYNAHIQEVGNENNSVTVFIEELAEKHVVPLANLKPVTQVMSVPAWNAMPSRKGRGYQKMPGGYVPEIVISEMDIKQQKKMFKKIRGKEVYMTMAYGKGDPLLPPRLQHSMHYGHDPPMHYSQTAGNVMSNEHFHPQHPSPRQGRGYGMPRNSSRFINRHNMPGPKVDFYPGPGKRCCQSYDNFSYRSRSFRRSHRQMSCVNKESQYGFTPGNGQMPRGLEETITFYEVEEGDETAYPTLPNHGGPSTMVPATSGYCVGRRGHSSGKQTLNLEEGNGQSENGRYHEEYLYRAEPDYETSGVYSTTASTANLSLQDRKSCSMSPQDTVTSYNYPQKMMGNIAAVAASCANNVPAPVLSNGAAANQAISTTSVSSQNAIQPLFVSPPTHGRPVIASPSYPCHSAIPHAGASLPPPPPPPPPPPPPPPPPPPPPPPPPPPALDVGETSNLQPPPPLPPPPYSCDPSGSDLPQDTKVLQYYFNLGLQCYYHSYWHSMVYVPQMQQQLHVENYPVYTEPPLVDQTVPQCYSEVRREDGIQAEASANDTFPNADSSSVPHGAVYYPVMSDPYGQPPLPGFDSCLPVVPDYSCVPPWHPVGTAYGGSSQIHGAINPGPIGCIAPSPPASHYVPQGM
How it was run: (§1)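 Each value is an average log2 ratio of fragment to vehicle, tested by unpaired t-test. The underlying Spectronaut label-free quantities were global-median-normalised, and only proteins with ≥2 unique peptides were included. Triplicate HEK293T lysate samples (495 µg) were exposed to fragment at 200 µM or vehicle for 3 h, then to Biotin-Ahx-Ub-VS at 0.5 µM final for 1 h, before NeutrAvidin enrichment of labelled DUBs, LysC and trypsin digestion, and diaPASEF LC-MS/MS.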

ATXN3 = ATXN3 (UniProt P54252)
How it was run: as §1

BAP1 = biological target: T2, BAP1 (UniProt Q92560)
T2 sequence (whole entry): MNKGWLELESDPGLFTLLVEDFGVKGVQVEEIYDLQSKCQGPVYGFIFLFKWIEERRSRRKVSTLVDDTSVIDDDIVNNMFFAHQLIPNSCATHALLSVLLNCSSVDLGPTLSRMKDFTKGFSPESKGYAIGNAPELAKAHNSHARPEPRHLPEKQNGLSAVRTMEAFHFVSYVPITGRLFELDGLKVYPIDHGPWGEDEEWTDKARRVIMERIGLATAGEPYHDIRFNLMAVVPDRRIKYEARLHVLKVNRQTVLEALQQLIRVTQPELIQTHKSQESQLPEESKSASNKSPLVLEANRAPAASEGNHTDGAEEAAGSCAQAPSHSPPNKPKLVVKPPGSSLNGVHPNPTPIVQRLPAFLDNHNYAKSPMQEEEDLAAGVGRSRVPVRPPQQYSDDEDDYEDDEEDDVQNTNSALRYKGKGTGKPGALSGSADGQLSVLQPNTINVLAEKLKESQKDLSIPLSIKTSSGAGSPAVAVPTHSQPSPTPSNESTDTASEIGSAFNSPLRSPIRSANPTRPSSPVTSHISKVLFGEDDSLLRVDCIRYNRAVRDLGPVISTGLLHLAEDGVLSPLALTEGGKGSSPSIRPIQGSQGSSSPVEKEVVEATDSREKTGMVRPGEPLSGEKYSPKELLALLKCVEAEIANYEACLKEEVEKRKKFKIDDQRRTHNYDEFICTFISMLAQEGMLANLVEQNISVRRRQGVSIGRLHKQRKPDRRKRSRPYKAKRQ
How it was run: as §1

EIF3F = EIF3F (UniProt O00303)
How it was run: as §1

EIF3H = EIF3H (UniProt O15372)
How it was run: as §1

FAM105A = biological target: T3, FAM105A (UniProt Q9NUU6)
T3 sequence (whole entry): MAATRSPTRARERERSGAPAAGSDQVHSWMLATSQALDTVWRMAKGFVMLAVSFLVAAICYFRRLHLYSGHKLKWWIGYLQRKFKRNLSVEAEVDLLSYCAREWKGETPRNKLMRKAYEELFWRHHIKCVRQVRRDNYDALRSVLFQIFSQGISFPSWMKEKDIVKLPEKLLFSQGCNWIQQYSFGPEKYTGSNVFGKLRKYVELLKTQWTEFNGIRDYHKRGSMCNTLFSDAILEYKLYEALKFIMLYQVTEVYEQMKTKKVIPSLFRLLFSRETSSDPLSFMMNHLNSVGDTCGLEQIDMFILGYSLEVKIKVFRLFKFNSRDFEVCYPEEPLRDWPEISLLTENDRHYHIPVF
How it was run: as §1

OTUB1 = OTUB1 (UniProt Q96FW1)
How it was run: as §1

OTUD4 = biological target: T4, OTUD4 (UniProt Q01804)
T4 sequence (whole entry): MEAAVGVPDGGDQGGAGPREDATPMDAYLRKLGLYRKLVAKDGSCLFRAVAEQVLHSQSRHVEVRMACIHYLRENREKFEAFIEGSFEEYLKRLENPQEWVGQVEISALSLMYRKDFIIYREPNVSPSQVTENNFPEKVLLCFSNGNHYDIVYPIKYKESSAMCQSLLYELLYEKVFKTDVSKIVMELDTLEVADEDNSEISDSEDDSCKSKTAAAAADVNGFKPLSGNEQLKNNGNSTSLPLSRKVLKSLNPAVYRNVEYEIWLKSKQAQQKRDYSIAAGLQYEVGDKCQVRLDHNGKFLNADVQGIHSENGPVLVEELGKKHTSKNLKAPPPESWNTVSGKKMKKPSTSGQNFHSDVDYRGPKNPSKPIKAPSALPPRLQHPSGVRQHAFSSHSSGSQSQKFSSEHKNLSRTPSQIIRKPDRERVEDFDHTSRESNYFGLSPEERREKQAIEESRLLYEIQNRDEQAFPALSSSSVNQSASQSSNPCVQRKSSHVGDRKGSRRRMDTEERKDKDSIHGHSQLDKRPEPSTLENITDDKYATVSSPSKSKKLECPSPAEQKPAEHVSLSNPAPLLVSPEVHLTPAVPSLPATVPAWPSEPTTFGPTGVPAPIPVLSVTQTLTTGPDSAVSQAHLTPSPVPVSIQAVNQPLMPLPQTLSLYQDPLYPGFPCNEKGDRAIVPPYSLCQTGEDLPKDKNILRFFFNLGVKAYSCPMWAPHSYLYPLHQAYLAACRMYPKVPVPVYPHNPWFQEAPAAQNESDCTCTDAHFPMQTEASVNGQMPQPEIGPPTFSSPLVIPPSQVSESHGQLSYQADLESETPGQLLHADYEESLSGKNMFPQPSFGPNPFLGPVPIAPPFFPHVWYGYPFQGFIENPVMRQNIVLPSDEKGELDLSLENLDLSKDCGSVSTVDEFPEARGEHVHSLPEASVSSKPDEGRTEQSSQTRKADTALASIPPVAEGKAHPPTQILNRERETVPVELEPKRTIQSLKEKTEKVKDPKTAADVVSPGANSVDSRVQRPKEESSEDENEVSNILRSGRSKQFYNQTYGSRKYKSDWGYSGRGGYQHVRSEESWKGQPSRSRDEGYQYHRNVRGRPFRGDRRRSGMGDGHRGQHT
How it was run: as §1

OTUD5 = biological target: T5, OTUD5 (UniProt Q96G74)
T5 sequence (whole entry): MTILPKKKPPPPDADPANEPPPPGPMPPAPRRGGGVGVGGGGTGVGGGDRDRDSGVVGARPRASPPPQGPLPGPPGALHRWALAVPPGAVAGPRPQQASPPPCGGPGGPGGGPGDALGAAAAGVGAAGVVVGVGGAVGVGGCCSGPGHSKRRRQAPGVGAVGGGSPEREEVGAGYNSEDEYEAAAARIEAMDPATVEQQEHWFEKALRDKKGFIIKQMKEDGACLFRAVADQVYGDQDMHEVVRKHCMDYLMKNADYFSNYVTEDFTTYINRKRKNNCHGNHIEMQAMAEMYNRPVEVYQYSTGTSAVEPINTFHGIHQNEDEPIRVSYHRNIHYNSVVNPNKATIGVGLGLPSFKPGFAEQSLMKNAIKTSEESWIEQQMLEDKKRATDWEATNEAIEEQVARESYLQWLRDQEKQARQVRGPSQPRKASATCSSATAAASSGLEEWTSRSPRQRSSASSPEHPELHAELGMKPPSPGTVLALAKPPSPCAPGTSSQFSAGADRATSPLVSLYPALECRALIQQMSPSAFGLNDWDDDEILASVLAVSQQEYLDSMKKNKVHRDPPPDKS
How it was run: as §1

Measured: log2 ratio of Biotin-Ahx-Ub-VS probe labelling

Chain of ATXN3 (P54252 whole entry): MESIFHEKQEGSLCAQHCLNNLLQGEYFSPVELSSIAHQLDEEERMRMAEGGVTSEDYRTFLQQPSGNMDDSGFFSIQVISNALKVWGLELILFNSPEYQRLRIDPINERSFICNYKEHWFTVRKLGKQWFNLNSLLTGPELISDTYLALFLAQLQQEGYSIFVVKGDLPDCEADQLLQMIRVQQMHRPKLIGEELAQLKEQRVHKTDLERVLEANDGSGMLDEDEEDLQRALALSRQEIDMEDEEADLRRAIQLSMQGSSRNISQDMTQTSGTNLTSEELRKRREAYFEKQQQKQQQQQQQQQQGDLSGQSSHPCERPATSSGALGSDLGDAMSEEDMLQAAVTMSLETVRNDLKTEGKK
Chain of EIF3F (O00303 whole entry): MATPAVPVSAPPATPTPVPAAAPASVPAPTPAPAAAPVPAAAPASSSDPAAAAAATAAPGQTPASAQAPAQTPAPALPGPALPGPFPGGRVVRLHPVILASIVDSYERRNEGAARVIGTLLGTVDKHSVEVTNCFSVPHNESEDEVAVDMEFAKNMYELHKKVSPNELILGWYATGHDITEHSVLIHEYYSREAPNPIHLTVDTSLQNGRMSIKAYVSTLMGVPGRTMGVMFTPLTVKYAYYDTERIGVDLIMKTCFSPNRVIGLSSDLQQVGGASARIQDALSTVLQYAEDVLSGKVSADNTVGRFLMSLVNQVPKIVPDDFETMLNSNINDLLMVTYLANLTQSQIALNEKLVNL
Chain of OTUB1 (Q96FW1 whole entry): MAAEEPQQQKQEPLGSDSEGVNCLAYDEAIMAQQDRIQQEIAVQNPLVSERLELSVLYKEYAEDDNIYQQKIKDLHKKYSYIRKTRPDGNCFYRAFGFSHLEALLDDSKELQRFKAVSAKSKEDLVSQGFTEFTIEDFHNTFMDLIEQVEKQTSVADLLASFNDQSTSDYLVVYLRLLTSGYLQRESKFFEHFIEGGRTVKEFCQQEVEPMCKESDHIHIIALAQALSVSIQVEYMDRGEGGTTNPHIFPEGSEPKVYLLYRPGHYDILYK
Chain of EIF3H (O15372 whole entry): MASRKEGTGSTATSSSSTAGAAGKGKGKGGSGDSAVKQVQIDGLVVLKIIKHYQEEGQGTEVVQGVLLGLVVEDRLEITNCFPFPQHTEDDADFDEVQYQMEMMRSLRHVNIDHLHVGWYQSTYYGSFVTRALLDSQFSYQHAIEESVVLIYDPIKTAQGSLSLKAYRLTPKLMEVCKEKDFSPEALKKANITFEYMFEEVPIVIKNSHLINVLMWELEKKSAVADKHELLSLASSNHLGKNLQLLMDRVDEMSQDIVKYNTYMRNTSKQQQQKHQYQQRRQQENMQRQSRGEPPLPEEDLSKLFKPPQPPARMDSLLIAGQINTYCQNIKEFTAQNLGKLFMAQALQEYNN

O=C(CCl)NCc1ccc(N2CCOCC2)c(F)c1
active: BAP1 -2.54
inactive: ALG13 -0.435 | ATXN3 -0.0444 | EIF3F -0.139 | EIF3H -0.335 | FAM105A 0.388 | OTUB1 -0.0261 | OTUD4 -0.0414 | OTUD5 0.0267
